This is a sample that favours compounds with a hit; in the whole collection about 3.4% have one here.
PP5 inh = blocks human protein phosphatase 5 activity; P53041; purified PP5c, OMFP substrate fluorescence; inhibition, % at 6.7 µM; 320,000 compounds, 0.18% hits; AID 1987;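 active = inhibition above the campaign's mean inhibition across all tested compounds plus 3 SD, cut at about 9.5% in these data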;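 note: 0% = DMSO only and 100% = 100 µM cantharidin control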
Target sequence (P53041 whole entry, looked up): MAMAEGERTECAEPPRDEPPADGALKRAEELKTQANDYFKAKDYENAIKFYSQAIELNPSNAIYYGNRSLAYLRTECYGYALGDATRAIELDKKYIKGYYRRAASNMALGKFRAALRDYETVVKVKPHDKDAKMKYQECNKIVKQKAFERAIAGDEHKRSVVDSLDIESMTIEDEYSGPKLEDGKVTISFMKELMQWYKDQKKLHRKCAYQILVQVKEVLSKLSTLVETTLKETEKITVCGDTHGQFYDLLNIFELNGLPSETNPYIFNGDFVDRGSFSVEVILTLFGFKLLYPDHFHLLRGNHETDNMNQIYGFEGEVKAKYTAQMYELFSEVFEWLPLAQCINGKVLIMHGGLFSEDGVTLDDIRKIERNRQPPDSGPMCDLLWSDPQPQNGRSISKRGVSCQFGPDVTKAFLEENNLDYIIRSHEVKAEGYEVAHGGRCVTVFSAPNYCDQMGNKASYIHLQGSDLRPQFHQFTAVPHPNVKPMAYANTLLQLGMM
PAFAH2 FP inh = PAFAH2 (human) inhibition. inhibition, % at 3.39 µM. Q99487. recombinant PAFAH2, FP-rhodamine activity probe, fluorescence polarization. 340,000 compounds, 0.99% hits;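 active = inhibition above the mean over all tested compounds plus 3 SD, cut at about 30% in these data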;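 note: inhibitors block probe labeling of enzyme so polarization drops; 0% = enzyme with DMSO and 100% = wells lacking PAFAH2 protein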
PAFAH1B3 inh = PAFAH1B3 (human) inhibition; recombinant PAFAH1B3, FP-rhodamine probe, fluorescence polarization; inhibition, % at 3.39 µM; 340,000 compounds, 0.28% hits; Q15102;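 active = inhibition above the screen-wide average of all tested compounds plus 3 SD, cut at about 25% in these data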;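 note: 0% = enzyme with DMSO only and 100% = wells lacking PAFAH1B3 protein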
PP1 inh = PP1-alpha (human) inhibition in PP5 counter-screen; P62136; purified PP1alpha, OMFP fluorescence; inhibition, % at 6.7 µM; 320,000 compounds, 0.9% hits; AID 2235;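 active = inhibition above the mean inhibition of all tested compounds plus 3 SD, computed separately for each screening campaign, cut at about 15% in these data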
pPAFAH inh = pPAFAH (human) enzyme inhibition. 330,000 compounds, 1.5% hits. inhibition, % at 3.39 µM. recombinant pPAFAH, FP-rhodamine probe fluorescence polarization;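 active = inhibition above the mean inhibition across the screen plus 3 SD, cut at about 25% in these data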;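 note: inhibitors block binding of the rhodamine activity-based probe so polarization drops; 0% = enzyme with DMSO and 100% = wells lacking pPAFAH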
PAFAH1B2 inh = inhibitors of human PAFAH1B2; recombinant PAFAH1B2, FP-rhodamine activity probe, fluorescence polarization; AID 492953; inhibition, % at 3.39 µM; 340,000 compounds, 1.2% hits; P68402;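 active = inhibition above the mean of all tested compounds plus 3 SD, cut at about 24% in these data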;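 note: 0% = enzyme with DMSO and 100% = wells lacking PAFAH1B2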
* hit, by the source's call; / = no result given.

SMILES	PP5 inh	PAFAH2 FP inh	PAFAH1B3 inh	PP1 inh	pPAFAH inh	PAFAH1B2 inh
NC(=O)c1ccsc1NC(=O)c1ccc([N+](=O)[O-])o1	/	35.7*	8.8	/	35.7*	8.7
O=C(CCC(=O)N1CCN(S(=O)(=O)c2ccc(Cl)cc2)CC1)NC1CCCc2ccccc21 (stereo not drawn)	-0.1	2.6	-1.5	-0.5	2.5	25.9*
COc1ccc(S(=O)(=O)N2CCOCC2)cc1NC(=O)c1cccc(-n2cccc2)c1	0.0	11.1	6.4	7.3	16.9	2.3
CCCOc1cc(NCc2ccccc2)c2ncn(C(C)C)c2c1	5.8	8.5	-5.9	2.5	24.9*	4.0
O=c1cc(-c2ccc([N+](=O)[O-])cc2)nc2cc(-c3ccc(Cl)cc3)[nH]n12	3.2	/	/	7.4	9.0	/
O=C(O)c1ccc(-c2ccc(/C=c3/sc4nc5ccccc5n4c3=O)o2)cc1Cl	2.1	23.4	25.9*	-3.8	26.7*	14.6
Cc1cc(C)c2c(-n3cccc3)c(C(=O)NNS(=O)(=O)c3ccc(Cl)cc3)sc2n1	2.6	7.9	2.5	3.8	6.9	36.9*
Cc1cccc(Cc2c(C)nc3nc(SCC(=O)NCc4ccco4)nn3c2C)c1	-0.7	7.1	1.2	2.2	1.8	4.8
CCOP(=O)(OCC)C(NC(=O)Nc1ccc(Cl)c(Cl)c1)C(N)=O (stereo not drawn)	0.5	-0.2	0.8	16.8*	5.1	-1.1
O=C(Nc1cccc2ccccc12)C1CCN(C(=O)NCc2ccccc2)CC1	1.0	9.4	-3.1	-9.5	3.8	4.2
CC(C)(C)OC(=O)N[C@H](/C=C/c1ccccc1)C(=O)OC(C)(C)C	3.5	6.5	8.3	-1.7	1.2	1.3
O=C(Cc1ccccc1)NCCSCc1ccc(Cl)cc1	4.1	4.6	11.9	0.0	24.3	28.8*
COc1ccc2nc(NC(=O)c3ccc(NS(=O)(=O)c4cccs4)cc3)sc2c1	2.3	6.6	4.6	2.4	14.7	1.4
CCN1CCN(c2cc(C)c3cc(NC(=O)c4cc(OC)cc(OC)c4)ccc3n2)CC1	1.7	-3.0	-1.1	-1.0	28.9*	2.7
COc1ccc(OC)c(N(CC(=O)N2CCN(c3cc(Cl)ccc3C)CC2)S(C)(=O)=O)c1	2.7	5.4	4.0	4.1	5.6	5.8
CN(c1ccccc1)S(=O)(=O)c1cccc(C(=O)NNC(=O)c2ccccc2)c1	1.2	10.1	6.7	-5.8	5.1	9.1
O=C(CN1C(=O)NC2(CCCc3ccccc32)C1=O)Nc1cc(F)ccc1F (stereo not drawn)	-0.9	-1.0	7.9	-5.3	-0.5	-0.3
COC(=O)N/N=C/c1cc(N=Nc2ccccc2)ccc1O	0.7	8.3	7.5	-4.0	10.7	6.3
COc1ccc(NS(=O)(=O)c2cccc(C(=O)NCc3cccnc3)c2)cc1	-0.4	6.1	3.5	-5.9	27.3*	2.7
Cc1cc(N/N=C/c2cccc(Cl)c2)nc(NCc2ccccc2)n1	2.2	1.1	6.9	15.5*	-3.8	-0.1
C[C@H](NC(=O)OCc1ccccc1)c1nnc([C@H](Cc2ccccc2)NC(=O)OC(C)(C)C)o1	1.8	-2.4	-2.0	0.7	25.6*	4.8
Cc1ccc(S(=O)(=O)/N=C(/c2ccc(F)cc2)N2CCOCC2)cc1	-1.1	2.1	4.7	-4.2	6.2	1.1
O=C(CCNC(=O)c1ccc(Br)cc1)Nc1ccc(S(=O)(=O)Nc2ncccn2)cc1	-2.0	7.1	4.8	-2.6	27.9*	2.3
CCOc1ccc(C(=O)NCC(=O)OCc2cc([N+](=O)[O-])cc3c2OCOC3)cc1OCC	2.1	3.2	10.0	-4.2	-2.6	3.0
Cc1ccc(S(=O)(=O)NC(=O)Nc2ccc(N(C)C)cc2)cc1	1.4	0.4	6.6	6.2	25.1*	5.6
SMILES	PP5 inh	PAFAH2 FP inh	PAFAH1B3 inh	PP1 inh	pPAFAH inh	PAFAH1B2 inh
CCCCN(C(=O)c1cc2c(s1)CCCC2)c1c(N)n(CCC)c(=O)[nH]c1=O	0.4	2.6	9.9	-2.0	-1.4	4.6
CC(NC(=O)COC(=O)C1=COCCO1)C12CC3CC(CC(C3)C1)C2 (stereo not drawn)	-0.8	51.9*	-6.3	-1.3	4.3	24.8*
O=C(O)c1ccc(Cl)c(S(=O)(=O)N(Cc2ccccc2)c2ccccc2)c1	0.3	12.7	-5.5	-1.9	0.1	22.4
Cc1cc(C(=O)NCC(=O)O)c(C)o1	-0.9	1.6	-2.3	1.2	-3.0	-5.4
Cn1c(CCN2CCN(c3ccccn3)CC2)nc2cc(NS(=O)(=O)c3ccc(Cl)cc3)ccc21	1.9	0.7	0.4	1.9	14.4	25.6*
CCC(=O)NC(c1ccc(C)cc1)c1cc(Cl)c2cccnc2c1O (stereo not drawn)	/	4.7	16.1	/	19.9	3.1
CCOc1ccc(NC(=O)c2ccc3snnc3c2)cc1	-0.8	-4.3	11.9	-3.8	0.6	3.0
